Gal4-VP16 FLuc = inhibits Gal4-VP16 luciferase reporter, ROR gamma counter-screen | Drosophila S2 Gal4-VP16 UAS-luciferase, luminescence, 20 h | Potency, µM (titrated, usually from 53.6 µM), for the others: top-dose activity, negative = inhibition, usual class: inhibitors | hit rate 3.5% among 310,000;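 also: Gal4-VP16 expression switched on by copper sulfate through the metallothionein promoter; potency is read from the fitted curve at half-maximal effect; % is scaled to controls: 0 for no effect and ±100 for the full control effect; nearly all actives have a fitted effect of over 50% in size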
MCF10A rereplic = DNA re-replication induction in MCF 10a cells. MCF 10A DNA re-replication, Hoechst nuclear intensity, 48 h. Potency, µM (titrated, usually from 46.1 µM), without a hit: at the highest dose activity, positive = re-replication, actives largely listed as activators. hit rate 2.9% among 350,000. AID 624296; also: potency is read from the fitted curve at half-maximal effect; % of control where 0% means no effect; nearly all actives have a fitted effect of over 50% in size
Chronic BCR inh = blocks chronic active B-cell receptor signaling; ABC-DLBCL IkBa-CBG/CBR reporter, luminescence ratio, 4 h; Potency, µM (top dose mostly 46.1 µM), for inactives: at the top dose activity change, negative = inhibition, hits mostly inhibitors; hit rate 0.05% among 340,000; active = well fitted inhibition curve with a large enough effect in the signal ratio, with a control signal flat, not every such curve was filed as active; inconclusive = small, poorly fitted or top-dose-only effect, or effect the other way, or a change in a side signal; the % refers to the signal ratio;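 also: potency is read from the fitted curve at half-maximal effect; plate controls were basal doxycycline-induced cells for no effect and cells given 10 µM MG132 for full effect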
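Concentration-response series (up to 46 uM) were applied to TMD8 dual-reporter cells for 4 h at 37C with doxycycline. Green/red ratio, after filter-overlap correction, defined %Activity; red signal alone was normalised to basal cells and zero luminescence.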
RORg inh = inhibitors of mouse ROR gamma transcriptional activity; Drosophila S2 Gal4-RORgamma UAS-luciferase reporter, 20 h; Potency, µM (titrated, usually from 53.6 µM), without a hit: at the highest dose activity change, negative = inhibition, most hits filed as inhibitors; hit rate 5.4% among 310,000; AID 2551; also: potency is read from the fitted curve at half-maximal effect; % is scaled to controls: 0 for no effect and ±100 for the full control effect; nearly all actives have a fitted effect of over 60% in size
Target sequence (P51450 whole entry, looked up, the tested form may be a part): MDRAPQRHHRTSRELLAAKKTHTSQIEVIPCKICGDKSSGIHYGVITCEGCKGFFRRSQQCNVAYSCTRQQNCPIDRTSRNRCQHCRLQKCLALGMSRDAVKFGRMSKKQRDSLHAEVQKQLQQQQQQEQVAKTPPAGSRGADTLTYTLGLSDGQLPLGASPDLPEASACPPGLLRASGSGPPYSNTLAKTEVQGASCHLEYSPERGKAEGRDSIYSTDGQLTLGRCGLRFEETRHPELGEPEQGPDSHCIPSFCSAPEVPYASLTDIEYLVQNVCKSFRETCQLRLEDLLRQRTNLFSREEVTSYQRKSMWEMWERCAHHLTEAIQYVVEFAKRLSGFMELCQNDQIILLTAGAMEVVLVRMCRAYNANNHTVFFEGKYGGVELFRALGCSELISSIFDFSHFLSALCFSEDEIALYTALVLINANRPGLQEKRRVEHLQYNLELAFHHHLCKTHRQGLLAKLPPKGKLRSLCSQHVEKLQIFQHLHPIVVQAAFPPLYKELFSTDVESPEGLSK
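Drosophila S2 cells stably expressing Gal4-DBD/mouse RORγ fusion under metallothionein promoter plus UAS-luciferase; compound 1 h, then 700 uM CuSO4 induction for 20 h at ambient temperature; inhibition read as reduced luminescence.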
SW480 rereplic = inducers of DNA re-replication in SW480 colon cancer cells | hit rate 1.8% among 340,000 | SW480 DNA re-replication, Hoechst DNA content imaging, 48 h | AID 624297 | Potency, µM (doses to about 46.1 µM), for the others: at the highest dose re-replication activation, actives largely listed as activators; also: potency is read from the fitted curve at half-maximal effect; % of control where 0% means no effect; nearly all actives have a fitted effect of over 55% in size
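Quantitative HTS format with DMSO vehicle controls; 48 hr drug incubation at 37 C, then 40 min Hoechst staining and scanning imager measurement at 405 nm excitation.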
Giardia kill = kills Giardia lamblia; hit rate 0.15% among 340,000; activity change, % at 7.66 µM, hits read low; Giardia lamblia trophozoite viability; in the data active = activity change below about -80%; inconclusive = between about -30% and that limit;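 also: parasites exposed to compound for two days anaerobically before the ATP read; % is scaled to controls: 0 for no effect and ±100 for the full control effect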
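Viability, read as ATP luminescence: trophozoites at 100 cells/well, compound added, 48 hrs anaerobic at 37 deg C, then 15-30 min room-temperature development before reading.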
Numbers without * were called inactive; ? = inconclusive; . = no result shown; [ ] = another dose, or the depositor's remark. The list is not random: actives were taken first. Their share in the collection is about 8.3%. Unless noted, calls follow the shape of the dose curve; as a rule, active = well fitted curve in the direction sought with a large enough effect; inconclusive = small, poorly fitted or top-dose-only effect, or another doubt; inactive = no such curve, though single readings can be large; an effect the other way counts as inactive or inconclusive.

SMILES | Gal4-VP16 FLuc | MCF10A rereplic | Chronic BCR inh | RORg inh | SW480 rereplic | Giardia kill
Cc1scc(C(=O)N/N=C/c2ccco2)c1C | -5% | -2% | ? | -38% | -7% | 4
CC(Sc1nc(-c2ccc(F)cc2)cs1)C(=O)N1c2ccccc2CC1C (centres undefined) | -16% | 21µM* | 9% | ? | ? | 25
COc1ccc(N=Nc2ccc(O)c3ncccc23)cc1 | ? | 20% | ? | 0.13µM* | ? | -8
Cc1onc(-c2ccccc2)c1C(=O)OCc1nnc(-c2ccccc2)o1 | . | -7% | -13% | . | ? | 11
O=S(=O)(CCSc1ccccn1)c1nc2ccccc2s1 | ? | ? | 0% | 13µM* | ? | -6
CCOc1cc(/C=C2\SC(=O)N(c3ccc(O)cc3)C2=O)ccc1O | -7% | 2% | ? | -15% | 13% | -21
Cc1ccc(/C=[N+](\[O-])c2ccc(N(C)C)cc2)c2nsnc12 | ? | 11µM* | 10µM* | 5µM* | ? | 7
O=c1cc(N2CCN(c3ccccc3Cl)CC2)[nH]c(=O)n1Cc1ccc(F)cc1 | -8% | 2.1µM* | -7% | 10% | ? | 44
NC(=O)c1sc2nc3c(c(-c4cccnc4)c2c1N)CCC3 | 2% | 0% | 19% | ? | 2% | -11
COc1cc2c(cc1OC)C(CC#N)=NC(C)(C)C2 | -5% | 2% | 16µM* | 4% | -2% | -17
COc1ccc(NC(=O)CN2C(=O)C(=O)N(C3CCCC3)C2=O)c(OC)c1 | . | -4% | 3% | . | -1% | -24
COc1ccc(-c2noc(CCCC(=O)Nc3ccc(C(N)=O)cc3)n2)cc1 | 2.5µM* | -6% | ? | 1.6µM* | 2% | -4
Cc1ccc(/C=N/NC(=O)c2nnn(-c3nonc3N)c2C(C)C)o1 | -29% | -5% | 3% | ? | -11% | 2
COc1ccc(-n2c(CNC(=O)COc3ccc(Cl)cc3)n[nH]c2=S)cc1 | 16% | ? | 0% | -41% | -3% | -3
Cc1ccccc1OCC(=O)NCC(=O)OCc1cccc2ccccc12 | . | . | . | . | . | -18
CCOC(=O)CCS(=O)(=O)c1nc(-c2ccccc2)cc(C(F)(F)F)n1 | ? | ? | ? | 24% | 27% | -5
CC(NC(=S)Nc1ccc(F)cc1)C(c1cccs1)N1CCOCC1 (centres undefined) | ? | -5% | 0% | 4µM* | 17% | -13
O=C(NN=Cc1ccc(O)cc1)C(=O)NN=Cc1ccc(O)cc1 | . | -22% | . | . | -4% | 24
COc1ccc(CSCC(=O)N/N=C/c2ccccc2O)cc1 | 3.2µM* | ? | -6% | 0.71µM* | ? | -4
CCOc1cc(C2C3=C(CCCC3=O)N(CC(=O)O)C3=C2C(=O)CCC3)ccc1OC | -13% | ? | 3% | -8% | -63% | 14
CCN(CC)CCN(C(=O)c1cc2c(ccc3ccccc32)oc1=O)c1nc2cc3c(cc2s1)OCCO3 | ? | 11% | -17% | -127% | 15% | -13
O=C(NNc1nc2cc3c(cc2s1)OCO3)c1cccc(F)c1 | ? | 7% | ? | 4.5µM* | ? | 9
CC(C)NC(=O)C1CCN(C2CCN(Cc3ccc4cccc(F)c4n3)CC2)CC1 | 2% | 0% | -5% | 0% | 17% | 9
O=C(CSc1ccccc1)Nc1ccc(-c2nc3ccccc3[nH]2)cc1 | ? | ? | 23% | ? | -2% | -13
Fc1ccccc1C1c2cccn2CCN1C(=S)Nc1cccc(Br)c1 (centres undefined) | ? | 1% | ? | 13µM* | ? | -10
SMILES | Gal4-VP16 FLuc | MCF10A rereplic | Chronic BCR inh | RORg inh | SW480 rereplic | Giardia kill
Cc1ccc(N2/C(=N/c3nc(C)cc(C)n3)NC(=O)CC2C(=O)O)cc1 (centres undefined) | -3% | 18µM* | 3% | 4% | 14% | 4
CC(NC(=O)CSc1nc(C2CC2)n(-c2ccccc2)n1)c1ccco1 (centres undefined) | . | 6% | 2% | . | -3% | -10
CCOCC(=O)O | -3% | . | . | -9% | . | .
CCn1c(/C=C/c2cc(Br)ccc2O)nc2ccccc2c1=O | -9% | 16µM* | -22% | ? | ? | -2
CCCc1cc(=O)[nH]c(-n2[nH]c3c(c2=O)CCCC3)n1 | 3.5µM* | 2% | ? | 2.2µM* | ? | 9
O=c1cc(N2CCN(Cc3ccccc3)CC2)[nH]c(=O)n1Cc1ccc(F)cc1 | -8% | -3% | -1% | ? | 1% | -20
O=C(NCc1ccccn1)c1nc(Cn2ccc([N+](=O)[O-])n2)no1 | 2% | -1% | 1% | -29% | -4% | 1
Cc1cc(/C=C(\C#N)C(=O)Nc2ccccc2)c(C)n1-c1ccc2c(c1)OCO2 | 9% | ? | -3% | 11% | 3.7µM* | 1
Cc1cccc(C)c1NC(=S)N=Nc1c(O)n(C)c2ccc(S(=O)(=O)N3CCOCC3)cc12 | 4.5µM* | ? | 2% | 1.3µM* | 2% | 5
COc1ccccc1NC(=S)NC(=O)c1ccc(-c2ccc(Cl)cc2)o1 | ? | ? | 0% | 1.8µM* | -1% | 12
CN1CCN(C(c2ccccc2Cl)c2sc3nc(-c4ccco4)nn3c2O)CC1 (centres undefined) | . | . | -18% | . | . | .
COc1ccc(CCN2C(=O)c3ccccc3NC2c2cc(Cl)c(O)c(OC)c2)cc1 (centres undefined) | 3% | 2.6µM* | ? | 33% | 8.2µM* | 5
COc1cc(Cl)cc(CN2CCC(CCC(=O)NC3CC3)CC2)c1OC | -2% | 5% | 2% | -7% | ? | -19
COc1ccc(-c2csc(NC(=O)CSc3nnc(Nc4ccccc4C)s3)n2)cc1 | 8% | ? | -5% | -33% | 5.8µM* | 3
CCOC(=O)N1CCN(CC(=O)Nc2sccc2C#N)CC1 | -8% | 4% | -10% | -6% | ? | -4
Cc1cccc(Cc2nnc(CCC(=O)N(C)C3CCOC3)o2)c1 (centres undefined) | -9% | 3% | 2% | 21% | -18% | 0
Cc1ccc(NC(=O)c2nc[nH]c2C(=O)Nc2ccc(C)cc2)cc1 | 2.8µM* | ? | 0% | 1.4µM* | ? | -1
Cc1ccccc1OCC(=O)Nc1c2c(nn1C(C)(C)C)CS(=O)(=O)C2 | -4% | 2% | 0% | 12% | 18µM* | 11
CCc1ccc(/C=N/NC(=O)c2cc(-c3ccncc3)nc3ccccc23)s1 | 5.6µM* | 1µM* | ? | 2µM* | 3.7µM* | 5
COc1ccc2sc3ccccc3c(=O)c2c1 | -10% | ? | 6% | -30% | ? | -2
COc1cccc(C(=O)N2N=C(c3ccccn3)CC2(O)C(F)(F)F)c1 (centres undefined) | 5µM* | ? | ? | 2µM* | ? | 9

Screening results deposited in PubChem BioAssay by National Center for Advancing Translational Sciences (NCATS).
